# Six1-Eya2 inh: qHTS Assay for Inhibitors of the Six1/Eya2 Interaction; Homeobox protein SIX1 (Homo sapiens) + Protein phosphatase EYA2 (Homo sapiens), …; AlphaScreen GST-Six1/His-Eya2 binding, biochemical; hits give low values; activity change, % (no concentration beside the values); hit rate 0.56% among 360,000; AID 651725, 2012; in the data active means activity change below about -65%; inconclusive means mostly about -30% to -63%; further: on the % scale 0 is the no-effect control and ±100 the full control effect
#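 Homogeneous AlphaScreen proximity assay pairing GST-Six1 with His-tagged Eya2 (added as 5X mix: 250 nM and 500 nM) in 50 mM Tris pH 8.0, 300 mM NaCl, 1 mM TCEP. Glutathione donor and nickel acceptor beads; 1 h, 37 °C, dark.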
# CtBP-E1A blk: qHTS Assay for Inhibitors of the CtBP/E1A Interaction; activity change, % (test concentration not listed); hit rate 0.49% among 340,000; AlphaScreen GST-E1A/His-CtBP binding, 1536-well; hits give low values; in the data active means activity change below about -65%; inconclusive means mostly about -30% to -63%; further: on the % scale 0 is the no-effect control and ±100 the full control effect
#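 Protein mix (5X: 125 nM each GST-E1A, His-CtBP) was incubated with pinned compound 2 h at 37 deg C in dark, in 50 mM Tris pH 8.0 buffer with 300 mM NaCl. Glutathione donor and nickel acceptor beads followed; AlphaScreen signal read after 1 h.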
# HP1b binding inh: HTS for Inhibitors of HP1-beta Chromodomain Interactions with Methylated Histone Tails; Chromobox protein homolog 1 (Homo sapiens), P83916; AlphaScreen HP1-beta / biotin-H3K9me3 peptide binding; Potency, µM (series often up to 114 µM), for the others: at the highest dose activity change, negative = inhibition, most hits filed as inhibitors; hit rate 0.56% among 390,000; further: potency means the concentration at half of the fitted maximal effect; nearly all actives have a fitted effect of over 70% in size
# Target sequence (P83916 whole entry, looked up): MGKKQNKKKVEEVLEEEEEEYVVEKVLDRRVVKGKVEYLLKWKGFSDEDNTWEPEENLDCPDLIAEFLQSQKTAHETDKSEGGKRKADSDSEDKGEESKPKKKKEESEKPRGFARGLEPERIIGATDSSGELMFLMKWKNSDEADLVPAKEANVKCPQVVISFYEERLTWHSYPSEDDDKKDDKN
#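 AlphaScreen: HP1-beta (50 nM) preformed 30 min with biotin-H3(1-18)K9me3 peptide (50 nM) in PBS pH 7.4, 0.01% Tween-20. Compound added for 30 min at RT, then streptavidin donor/nickel chelate acceptor beads (10 ug/mL) for 30 min.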
# G9a block: qHTS Assay for Inhibitors of Histone Lysine Methyltransferase G9a; hit rate 8.8% among 350,000; Potency, µM (top dose mostly 102 µM), for inactives: at the highest dose activity, negative = inhibition, actives largely listed as inhibitors; G9a H3K9 monomethylation, AlphaScreen, 2 h; Histone-lysine N-methyltransferase EHMT2 (Homo sapiens), Q96KQ7; further: potency means the concentration at half of the fitted maximal effect; on the % scale 0 is the no-effect control and ±100 the full control effect; nearly all actives have a fitted effect of over 75% in size
# Target sequence (Q96KQ7 913-1193 limits assumed): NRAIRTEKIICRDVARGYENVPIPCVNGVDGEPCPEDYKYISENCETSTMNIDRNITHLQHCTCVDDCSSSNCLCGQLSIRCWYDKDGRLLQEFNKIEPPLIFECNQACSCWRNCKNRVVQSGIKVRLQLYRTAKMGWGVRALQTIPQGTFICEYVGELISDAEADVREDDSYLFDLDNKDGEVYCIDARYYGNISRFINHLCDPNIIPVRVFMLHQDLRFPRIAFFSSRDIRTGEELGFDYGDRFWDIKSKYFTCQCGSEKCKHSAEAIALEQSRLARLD
#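 Enzyme 20 nM + cpd, 15 min RT; add b-H3K9 pep 500 nM / SAM 20 uM; 2 h RT; anti-H3K9me1 Ab 0.5 ug/mL + SA donor / anti-rabbit acceptor beads 20 ug/mL each, 10 min; AlphaScreen read.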
# JMJD2A Tudor: qHTS Assay for Inhibitors of JMJD2A-Tudor Domain; hit rate 4.4% among 390,000; AID 504339, 2011; AlphaScreen JMJD2A-Tudor / H3K4me3 peptide binding; Potency, µM (highest dose often 114 µM), for the others: top-dose activity change, negative = inhibition, usual class: inhibitors; Lysine-specific demethylase 4A (Homo sapiens), O75164; further: potency means the concentration at half of the fitted maximal effect; on the % scale 0 is the no-effect control and ±100 the full control effect; nearly all actives have a fitted effect of over 50% in size
# BAZ2B block: qHTS Assay for Inhibitors of BAZ2B; AlphaScreen BAZ2B-H3K14Ac peptide displacement; Potency, µM (series often up to 114 µM), for inactives: at the top dose activity change, negative = inhibition, usual class: inhibitors; AID 504333, 2011; Bromodomain adjacent to zinc finger domain protein 2B (Homo sapiens), Q9UIF8; hit rate 4.4% among 360,000; further: potency means the concentration at half of the fitted maximal effect; on the % scale 0 is the no-effect control and ±100 the full control effect; nearly all actives have a fitted effect of over 60% in size
#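 Protein-peptide AlphaScreen: BAZ2B 50 nM, b-H3K14Ac 50 nM, 1x PBS pH 7.4 + 0.01% Tween-20. Preincubation 30 min RT; cpd 30 min RT (top 110 uM); beads 20 min RT, light-protected.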
# An asterisk follows results filed as active; u = inconclusive; x = no result given; ! = not confirmed by another sample; [ ] = remark or other dose. Only some compounds are listed: those with a hit (about 10% of all), similar ones and a draw of the others. Unless noted, the call rests on the fitted dose curve; in most records, active means well fitted inhibition curve with a large enough effect; inconclusive means small, poorly fitted or top-dose-only effect; inactive means no such curve, though single readings can be large or run the other way.
SMILES,Six1-Eya2 inh,CtBP-E1A blk,HP1b binding inh,G9a block,JMJD2A Tudor,BAZ2B block
CCC(=O)NC(c1ccc(OC)c(OC)c1)c1cc(Cl)c2cccnc2c1O (stereo unspecified),-81.7*,-85.1*,41.3%,x,-24.0%,39.8µM*
CCC(C)(C)C1CCC(=NNC(=S)Nc2cccnc2)CC1 (stereo unspecified),-14.9,-5.0,-21.7%,7.94µM*,44.7µM*,u
CCOc1ccc2nc(N3CCCC(C(=O)Nc4ccc(OC)c(Cl)c4)C3)sc2c1 (stereo unspecified),x,x,45.4%,5.8%[59 µM],-1.5%,1.3%
Cc1cc(S(=O)(=O)c2ccc(Cl)cc2)nc(S(=O)(=O)c2ccc(Cl)cc2)c1C#N,-23.9,-4.6,x,x,x,x
N#CC(=C=[N-])C1=C(C#N)C(c2ccccc2F)C([n+]2ccccc2)C(O)(C2CC2)N1 (stereo unspecified),-1.5,-4.8,5.2%,u,-33.8%,u
CN(C)C1(CNC(=O)Nc2ccccc2)CCCCC1,-0.5,3.3,15.9%,-10.9%,-0.4%,5.1%
COc1ccc(C2C(C(=O)c3ccco3)=C(O)C(=O)N2CCOCCO)cc1OC (stereo unspecified),-1.3,1.5,-2.5%,u,u,u
Cc1ccc(-c2nnn(CC(=O)NCC3COCCO3)n2)o1 (stereo unspecified),-2.4,2.4,u,16.3%[59 µM],50.1µM*,-2.3%
CCc1cccc(NC(=O)CCCN2C(=O)NC(C)(C)C2=O)c1,5.2,10.3,26.1%,-5.3%[12.7 µM],-8.5%,-1.8%
CC(=O)c1cc2c(cc1NC(=O)CN1CCCCC1C)OCO2 (stereo unspecified),-4.3,-5.3,u,12.6µM*,20µM*,79.4µM*
CCOc1ccc(NC(=O)Nc2ccc(Cc3ccncc3)cc2)cc1,5.1,6.5,31.9%,9.1%,-9.1%,5.3%
O=C(NCC1CCCCC1)c1ccc(F)c(S(=O)(=O)N2CCOCC2)c1,5.6,-0.4,27.8%,-2.5%[2.33 µM],-13.2%,4.9%
COC(=O)CSC1=C(C#N)C(c2ccc(C)o2)CC(=O)N1 (stereo unspecified),1.5,0.0,22.6%,18.3%[12.7 µM],-11.2%,-23.2%
C#CCOCCOCCOCCNc1nc(N2CCN(C(=O)[C@H](CCCCN)n3cc([C@@H](N)CO)nn3)CC2)nc(N2CCN(C(=O)[C@H](CCCCN)n3cc([C@@H](N)CC(C)C)nn3)CC2)n1,0.2,u,21.9%,x,56.2µM*,x
CN(C)CCCN1c2ccc3ccccc3c2Sc2cccc(Cl)c21,4.1,-2.8,u,x,50.1µM*,x
COc1cc(N2CCOCC2)ccc1C=C(C#N)C#N,-1.9,20.7,28.4%,-3.1%,-11.0%,-18.6%
O=C(CCc1nnc2ccc(NCc3ccco3)nn12)N1CCN(c2ccccc2F)CC1,-4.7,-3.8,30.1%,x,u,70.8µM*
CN(C)CCCN1c2ccccc2Sc2ccc(Cl)cc21,-0.5,u,u,70.8µM*!,20µM*,39.8µM*
Cn1nc([N+](=O)[O-])nc1Sc1nnnn1-c1ccc(C(=O)O)cc1,11.1,-22.9,41.9%,-7.4%,-23.8%,u
COCCNC(=O)CCCn1c(SCC(=O)c2ccc(Br)cc2)nc2c(sc3ccccc32)c1=O,x,x,17.7%,3.8%[59 µM],-11.4%,-14.0%
CC(C)CSC1=NSC2=NC(=O)/C(=C\c3coc4ccccc4c3=O)C(=N)N12,3.5,-4.6,19.2%,79.4µM*,-24.3%,79.4µM*
CCN1CCN(C(=O)/C(=C/c2ccco2)NC(=O)c2ccccc2)CC1,8.3,0.0,20.8%,u,10.9%,0.8%
COc1cccc(-n2c(=O)c3cc(OC)c(OC)cc3n(CC(=O)Nc3ccccc3)c2=O)c1,x,x,15.5%,-23.1%[59 µM],-5.8%,-8.3%
O=C(CN1C(=O)c2ccccc2C1=O)Nc1ccccc1C(F)(F)F,5.1,1.2,27.4%,21.0%,-15.5%,-6.4%
CCn1c(SCC(=O)Nc2ccc(N3CCOCC3)c(Cl)c2)nnc1-c1ccc(N)cc1,-2.6,-4.4,42.5%,44.7µM*,u,-1.1%
SMILES,Six1-Eya2 inh,CtBP-E1A blk,HP1b binding inh,G9a block,JMJD2A Tudor,BAZ2B block
O=C(/C=C/c1ccco1)c1cccnc1,-1.6,x,0.1%,39.8µM*,u,-33.2%
Cc1ccc(S(=O)(=O)N2CCN(c3nc(-c4cccs4)nc4c3ncn4COC(=O)C(C)(C)C)CC2)cc1,x,x,30.0%,x,-16.3%,x
O=C1CCN(Cc2nc(-c3ccc(Cl)cc3)no2)CCN1,-4.9,9.0,17.5%,x,4.1%,3.2%
COc1cc(SC)ccc1C(=O)N1CCN(c2ccccc2F)CC1,6.4,3.0,-12.0%,-0.9%,u,-19.9%
CCCCN(C(=O)c1cc(S(=O)(=O)N2CCCCCC2)ccc1OC)c1ccccc1,2.3,-1.5,48.2%,-30.3%,-9.0%,7.3%
O=C(c1ccc2c(=O)n3c(nc2c1)CCCCC3)N1CCN(c2ccc(F)cc2)CC1,-13.8,-13.4,-11.3%,-31.6%,-16.9%,-15.6%
COc1ccc(CC(N)c2csc(Nc3cc(NCc4ccco4)ncn3)n2)cc1 (stereo unspecified),-65.2*,-73.5*,x,x,x,x
CCOC(=O)N1CCc2c(sc(NCc3ccc(OCC)cc3)c2C(=O)Nc2ccc(OC)cc2OC)C1,x,x,-3.9%,7.94µM*,u,-37.1%
S=c1[nH]nc(Cn2cnc3ccccc32)n1-c1ccccc1Cl,2.1,2.3,40.5%,x,50.1µM*,19.7%
Cc1sc2ncn(CC(=O)N3CCN(c4cccc(Cl)c4)CC3)c(=O)c2c1S(=O)(=O)N1CCN(c2ncccn2)CC1,x,x,36.7%,-2.4%[59 µM],-11.6%,-1.4%
CC(N)c1csc(Nc2ncccn2)n1 (stereo unspecified),-83.8*,-87.7*,x,x,x,x
CC(=O)Nc1cc2c(cc1Br)OCCO2,15.4,-11.5,7.5%,-5.5%[12.7 µM],-11.7%,5.3%
CCc1cccc(NC(=O)Cn2c(=O)n(CCc3ccc(OC)c(OC)c3)c(=O)c3ccccc32)c1,x,x,16.8%,-27.5%[59 µM],-6.8%,-12.8%
Cc1cc(=S)nc(-c2ccccn2)[nH]1,-84.9*,-68.8*,-3.2%,u,u,u
CCOC(=O)C1CCN(Cc2coc3c(Cl)cc(Cl)cc3c2=O)CC1,6.0,1.6,-7.2%,11.2µM*,20µM*,u

# Screening data: PubChem BioAssay, National Center for Advancing Translational Sciences (NCATS)
